Results taken from ChEMBL document CHEMBL4513216, “Probing the Open Global Health Chemical Diversity Library for Multistage-Active Starting Points for Next-Generation Antimalarials” (ACS Infect Dis, 2020).
Among all 69,000 compounds or so, about 8,600 (12%) showed an effect of 50% or more. The sample as a whole holds a higher share of strong results than the screen did.

Tested on: Plasmodium berghei
Test: Screen against P. berghei liver stage (PbLuc), transformed with Luciferase, at 10uM
Type: functional, HepG2
Details: tested at 10 uM

| Structure (SMILES) | INHIBITION [%] |
| --- | --- |
| COc1ccc(OC)c(C2CCN(C(=O)C3CCN(C(C)C)CC3)C2)c1 (configuration not stated) | 53.3 |
| Cn1cc(CN2CC[C@H]3O[C@@H](COCc4cccnc4)CC[C@H]32)cn1 | 3.11 |
| c1cncc(CN(Cc2ccc3c(c2)OCCO3)CC2CCCO2)c1 (configuration not stated) | -2.98 |
| Clc1cccc(Cl)c1CN(CCCN1CCOCC1)Cc1cccnc1 | 19.3 |
| CC(=O)N1CCCC(C(=O)c2cnn(-c3ccc(F)cc3)c2N)C1 (configuration not stated) | 24.425 |
| CCCc1n[nH]c(C2CN(C(=O)c3n[nH]c4ccccc34)CCO2)n1 (configuration not stated) | 21 |
| CCC[C@@H]1CN(S(=O)(=O)c2ccc(C)c(F)c2)C[C@H]1N(C)C | 37.8 |
| O=C(Nc1ccccc1F)C1CSCN1C(=O)CCc1ccco1 (configuration not stated) | -39.2 |
| COCCOCC(=O)N1C[C@@H]2CC[C@H](Oc3cccc(F)c3)[C@@H]2C1 | -71.9 |
| CCn1cnnc1C1CCN(C(=O)c2ccc3c(c2)nnn3C)CC1 | 11.9 |
| CCC(=O)N1CCN(c2cc(N(C)C)cnn2)CC1 | -15.6 |
| CCCc1noc(C2CCN(S(=O)(=O)c3cccs3)CC2)n1 | 4.97 |
| O=C([C@@H]1CC[C@@H]2[C@@H](CCN2Cc2cccc(F)c2)O1)N1CCCCO1 | -7.48 |
| Cc1ccccc1-c1noc(CN2CCC(c3ccn[nH]3)CC2)n1 | -7.46 |
| Cc1nccc(NCc2cncc3c2CCN(CC2CC2)C3)n1 | 84.7 |
| Cc1noc(C)c1C(=O)NCC(c1ccc(F)cc1)N(C)C (configuration not stated) | 23.4 |
| Cc1cnc(CN(C)C2CCN(CCn3cc(C#N)cn3)C2)o1 (configuration not stated) | 44.8 |
| O=C(CCc1ccncc1)N1CCc2cc(Cl)cc(Cl)c2C1 | 49.7 |
| CCn1cc(NC(=O)C2CCN(Cc3nc(C(C)C)no3)CC2)cn1 | 53.9 |
| CN1CCN(CC2CC2)C(=O)C12CCN(C(=O)c1ccnnc1)CC2 | 5.63 |
| O=C(N[C@@H]1c2ccccc2C[C@@H]1O)C1CCN(Cc2ccco2)CC1 | 48.4 |
| c1ccc(CCN2CCN(c3ccc4nncn4n3)CC2)cc1 | 60.9 |

| Structure (SMILES) | INHIBITION [%] |
| --- | --- |
| CCc1nc(CCn2ccnc2-c2nccn2C)no1 | 65.6 |
| CN1CCCC1c1cccc(Cc2ccccc2F)n1 (configuration not stated) | 76.2 |
| Cc1cc(C)cc(CNC(c2ccccc2)c2nccn2C)c1 (configuration not stated) | 41.15 |
| CS(=O)(=O)NC1CCN(C(=O)NCc2ccccn2)CC1 | -27.9 |
| CCN1C(=O)CCC12CCCN(Cc1nccs1)C2 (configuration not stated) | 46.2 |
| COC(=O)[C@H](CCSC)NC(=O)Cn1ccc2c(Cl)cccc21 | 25 |
| CC(C)N(C)C(=O)c1ccc(CNc2ccncc2Cl)cc1 | 97.1 |
| Cc1nc[nH]c1CN(Cc1ccc(F)cc1)C1CC(C)(C)NC(C)(C)C1 | 42.4 |
| Cc1occc1C(=O)N1CCC2(CCCN(Cc3nccs3)C2)C1 (configuration not stated) | -58.3 |
| c1ccc(O[C@H]2CC[C@H]3[C@H]2OCCN3Cc2nccs2)nc1 | 6.8 |
| CCCn1nc2c(cc1=O)CN(CCS(C)(=O)=O)CC2 | 70.1 |
| Cc1ccccc1C(CNc1ncnc2c1CCNC2)N(C)C (configuration not stated) | -2.98 |
| COc1ccc(C(CNC(=O)c2c(C)noc2C)N(C)C)cc1 (configuration not stated) | 50.75 |
| O=C1CCCN1Cc1nnc2n1CCN(Cc1ccccn1)CC2 | -30.7 |
| c1coc(CN2CCc3onc(Cn4cccc4)c3C2)c1 | 20.1 |
| CS(=O)(=O)NC1CCN(C(=O)NCc2cccnc2)CC1 | 59 |
| COCC1CC2(CCN(CC3CC3)CC2)CN1Cc1csc(C)n1 (configuration not stated) | 37.8 |
| COc1cc(CSc2nnc(N)n2C2CC2)ccc1SC | 0.348 |
| CCn1c(=O)c2cc(S(N)(=O)=O)ccc2n(CC)c1=O | 2.84 |
| CC(C)Nc1nc2c(c(NC3CC3)n1)CCN(C(=O)C1CCOC1)CC2 (configuration not stated) | 34.3 |
| Cc1n[nH]c(C)c1NC(=O)NCc1cc[nH]n1 | 36 |
| CC1=Nc2c(c(O)nn2C(C)C)C(c2cnn(C)c2)S1 (configuration not stated) | 21.7 |

| Structure (SMILES) | INHIBITION [%] |
| --- | --- |
| Cn1cncc1-c1nnc([C@H]2CCN(C3CCOCC3)C2)o1 | 4.61 |
| CC(C)CC(=O)Nc1cccc(CNCc2cccs2)c1 | 52.1 |
| CN(C(=O)c1ccccn1)c1nc2c(s1)CCc1c-2cnn1C | 74.5 |
| COc1ccc(Cl)cc1C(=O)N(C)Cc1cc(C)on1 | -4.16 |
| CCCN(Cc1ccccn1)Cc1ccccc1OC | 45.2 |
| COCCc1noc(CN(C)c2nc(C)cc(C)n2)n1 | 47.6 |
| O=C(N[C@@H]1CN(c2ncccn2)C[C@@H]2CCCO[C@@H]21)c1ccncc1 | 35.8 |
| CN(CC(O)COc1ccc(C(F)(F)F)cc1)C(=O)Nc1nncs1 (configuration not stated) | -0.87 |
| CC(NC(=O)c1cccs1)C(=O)NS(=O)(=O)Cc1ccc(C#N)cc1 (configuration not stated) | 53.3 |
| CC(C)Nc1cccc(CC2CCN(S(C)(=O)=O)CC2)n1 | 41.2 |
| Cc1cc(CN(C)S(=O)(=O)N2CCCC2c2ccc(C)o2)no1 (configuration not stated) | 31.9 |
| Nc1nc(N)c2c(n1)OC1(CCN(C(=O)CC3CCCCN3)CC1)C2 (configuration not stated) | 26.95 |
| Cc1cnc(C)c(N2CCC(c3nnc(CN(C)C)n3C3CC3)CC2)n1 | 77.8 |
| CCOc1nc2cnccc2n(CC(=O)NCc2ccc(C)cc2)c1=O | 53.1 |
| OCCCN1CCc2[nH]nc(C(c3ccccc3)c3ccccc3)c2C1 | 18.7 |
| Cc1nc2ccccc2n1Cc1cc(C(=O)NC2CCOC2)no1 (configuration not stated) | 11.1 |
| NC(=O)CN(Cc1ncc(-c2ccc(F)cc2)o1)C1CCCC1 | -13.6 |
| CC(=O)Nc1nc(C(=O)NCc2ccnc(N3CCCC3)c2)cs1 | 9.14 |
| CCN1CCCC(C)(C(=O)NCc2nncn2CCc2ccccc2)C1 (configuration not stated) | 57 |
| CC1COCCN1Cc1noc(C(C)(C)C)n1 (configuration not stated) | 38.7 |
| CN1CC(=O)N(c2ccccc2)CC12CCN(S(C)(=O)=O)C2 (configuration not stated) | 42.7 |
| COCCNc1nc(-c2ccc(S(=O)(=O)N3CCCCC3)cc2)cs1 | -1.16 |

| Structure (SMILES) | INHIBITION [%] |
| --- | --- |
| Cc1cccc(CN2CCc3onc(CO)c3C2)n1 | 28.5 |
| N#Cc1cccc(CN2CC[C@@H]3CO[C@@H](CN4CCCC4)[C@@H]3C2)c1 | 23.3 |
| O=C(Cc1ccc2c(c1)CCO2)N1CCN(c2ccncc2)CC1 | 15.3 |
| Cc1cc2nc(C(C)C)cc(N3CCC(Oc4ncccn4)CC3)n2n1 | -17.1 |
| O=C(c1ccc2c(c1)CCC2)N1CCC(c2n[nH]c(C3CC3)n2)CC1 | -19.6 |
| Cc1cc(C)c2c(c1)C1(CC(=O)Nc3c1cnn3C(C)C)C(=O)N2 (configuration not stated) | -20.5 |
| Cc1cccc(-n2c(C)cc(C(=O)NS(C)(=O)=O)c2C)c1 | 9.14 |
| COc1ccc(Cn2cc(C(C)O)nn2)cc1 (configuration not stated) | 19.9 |
| Cc1nn(C)c(C)c1C1CCCN1C(=O)c1ccc(N(C)C)nn1 (configuration not stated) | -71.1 |
| CN1CCN(CC2CC2)C(=O)c2cnc(N3CCCC3)nc21 | 11 |
| COc1cccc2cc(CNCc3ccnc(N(C)C)c3)oc12 | -4.94 |
| O=C(NCc1ccccn1)C1=NN(c2ccccc2)C(=O)CN1 | -170 |
| COCCNC(=O)c1cc(-c2ccc3c(c2)CCO3)n[nH]1 | -18.9 |
| O=C(Nc1cccnc1)[C@H]1C[C@H]2CN(S(=O)(=O)C3CC3)C[C@@H]1O2 | 48.6 |
| O=c1[nH]c2c(c(=O)n1C1CCCCC1)CCC2Nc1ccccc1Cl (configuration not stated) | 80.5 |
| Cc1noc(C)c1CN1C[C@@H]2COC[C@@H](CC(=O)N3CCCCO3)[C@@H]2C1 | 41.6 |
| FC(F)(F)c1ccnc(N2C[C@H]3CCN(c4cccnc4)C[C@H]3C2)n1 | 5.96 |
| CC(C)(N)CNS(=O)(=O)Cc1cccc2cccnc12 | 2.66 |
| Cc1nn(CC(O)CN2CCc3ccccc3C2)c(=O)c2ccccc12 (configuration not stated) | 18.6 |
| O=c1cc(N2CCCCC2)cnn1CC(O)C(F)(F)F (configuration not stated) | -29.1 |
| CC(C)(C)CN1CCOC[C@H]1c1nc(-c2cccc(F)c2)c[nH]1 | 64.8 |
| CC(C)c1nc(CN2CCc3onc(-c4cccc(F)c4)c3C2)no1 | 84.1 |

| Structure (SMILES) | INHIBITION [%] |
| --- | --- |
| O=C(NCCN1CCCC1)C1(c2ccc(Cl)cc2)CCOCC1 | 33.85 |
| COc1ccc(CNC(=O)CCSCc2csc(C)n2)cn1 | -12.2 |
| Cc1ccc(OC2CCN(S(=O)(=O)N(C)C)CC2)nc1 | 35.4 |
| COCc1cc(N(C)CCC(O)c2ccccc2)n2nccc2n1 (configuration not stated) | -27.3 |
| CCN(CC)S(=O)(=O)c1cc(NC(=O)CCc2cscn2)ccc1C | 28.9 |
| CC1=N[C@@]2(CC[C@@H]3CN(CC4CC4)C[C@@H]32)C(=O)N1CC1CC1 | 12.4 |
| COC1CCN(C(=O)CCn2cccn2)CC1 | -9.85 |
| COc1ccncc1NCc1cscn1 | 21.6 |
| CS(=O)(=O)NC1CCc2c(ccc(=O)n2CC2CC2)C1 (configuration not stated) | 31.3 |
| Cc1cc2c(cc1Cl)C=CC1(CCN(CC(=O)NC3CCCC3)CC1)O2 | 80 |
| CC(Cc1cccs1)NC(=O)CCn1cccn1 (configuration not stated) | 9.14 |
| CCc1nn(C)c(Cl)c1CN1CCN(c2nc(C(N)=O)cs2)CC1 | 24.1 |
| CCC(C(=O)NC1(C(N)=O)CCCC1)n1cccn1 (configuration not stated) | 55.9 |
| c1ccc(N2CCCC3(CCN(Cc4nccs4)C3)C2)nc1 (configuration not stated) | 29.1 |
| CC(NC(=O)CN1CCN(c2ccncc2Cl)CC1)c1ccco1 (configuration not stated) | 71.3 |
| Cc1cc(C)c(CNC(=O)N(C)Cc2ccc(F)cc2)c(=O)[nH]1 | 7.27 |
| COc1ccc(C2=NOC(CO)C2)cc1 (configuration not stated) | 35.8 |
| Cc1ccc(N2CCc3ncnc(C)c3CC2)nn1 | 35.8 |
| CC(C)(C)OC(=O)N(CCNS(=O)(=O)N1CCOCC1)C1CC1 | -28 |
